Laboratory results from PubChem BioAssay (Tox21).
Values joined by “and” are separate entries in the source; they are usually repeats but may differ in a detail not shown here. Equal entries are not always repeated. Results filed as inconclusive are left out. A call without a number means that no potency is given here. The source holds several records for some structures; these can differ, active in one and inactive in another. Active and inactive are the calls of the source. Calls come from the whole dose curve; as a rule, active = well fitted cell-killing curve with a large enough effect in the repeat runs; inconclusive = weak or mixed curves, or effect the other way; inactive = flat fitted curve, though single readings scatter.

Assay: qHTS RealTime-Glo MT Cell Viability Assay in HEK293 cells - 32 hour (AID 1224868); note: nearly all actives have a fitted effect of over 50% in size; for activity change, negative = cytotoxic: top concentration of the series differs between compounds
Details: RealTime-Glo luminescence; series mostly up to 76.8 µM; activity change, negative = cytotoxic: at the top concentration
Description: National Center for Advancing Translational Sciences [NCATS]
NIH Chemical Genomics Center [NCGC]
U.S. Environmental Protection Agency [EPA]
National Institutes of Environmental Health Sciences [NIEHS]
National Toxicology Program [NTP]
U.S. Food and Drug Administration [FDA]
Measure of cell viability is critical in the cell-base assay. Analysis of cell viability is necessary for the characterization of cell responses to cytotoxic drugs and environmental stress. A RealTime-Glo MT Cell Viability Assay to monitor cell viability in real time of continues cell culture during 40 hours of compound treatment was used to screen Tox21 10K library compounds in Hek293 cells. The RealTime-Glo MT Cell Viability Assay is a nonlytic, homogeneous, bioluminescent method to measure cell viability in real time using a simple, plate-based method. The assay involves adding NanoLuc luciferase and a cell-permeant prosubstrate to cells in culture. Viable cells reduce the proprietary prosubstrate to generate a substrate for NanoLuc luciferase. This substrate diffuses from cells into the surrounding culture medium, where it is rapidly used by the NanoLuc Enzyme to produce a luminescent signal. The signal correlates with the number of viable cells, making the assay well suited for cytotoxicity studies.
Tox21 Assay Protocol Summary:
The mixture of Hek293 cell suspension and reagents were dispensed at 600cells/6 ul/well in 1536-well tissue culture treated black solid bottom plates using a Multidrop dispenser. After the assay plates were incubated at a 37 C/5% CO2 incubator for 5 hours, 23 nL of compounds dissolved in DMSO, positive and negative controls was transferred to the assay plate by a pintool work station. The plates were incubated at 37 C for 40 hours. The luminescence intensity were measured at 0h, 8h, 16h, 24h, 32h and 40h time points using ViewLux plate reader during compound treatment.
Potency is the fitted concentration of half-maximal effect.

Compound | activity change, negative = cytotoxic | Potency
O=[N+]([O-])c1ccc(O)c([N+](=O)[O-])c1 | -13.3% (inactive) | –
c1ccc(-c2cccc(-c3ccccc3)c2)cc1 | -27.8% (inactive) | –
OCC(O)CO | – | inactive
CCC(C)c1ccc(O)cc1 (stereo not given) | – | inactive
CCN(CC)C(=O)/C(Cl)=C(\C)OP(=O)(OC)OC | – | inactive
C=C(C)[C@H]1Cc2c(ccc3c2O[C@@H]2COc4cc(OC)c(OC)cc4[C@@H]2C3=O)O1 | – | 55.7 nM (active) and 11 nM (active) and 47.7 nM (active)
CCCCC(CC)COC(=O)Cl (stereo not given) | 3.99% (inactive) | –
O=C(O)CC[N+](=O)[O-] | – | inactive
CNC(=O)Oc1cccc2c1OC(C)(C)O2 | – | inactive
CCCCN(CCCC)N=O | – | inactive
O=C(Nc1ccc(Br)cc1)c1cc(Br)cc(Br)c1O | – | 21.8 µM (active) and 21.9 µM (active)
Oc1cc(Cl)c(Cl)cc1Cl | – | inactive
Nc1ccc(-c2ccccc2)cc1 | – | 7.98 µM (active) and inactive
CC(O)CCO (stereo not given) | – | inactive
Cc1c(COC(=O)[C@@H]2[C@H](/C=C(\Cl)C(F)(F)F)C2(C)C)cccc1-c1ccccc1 | – | 21.4 µM (active)
CC(C)c1ccc(CO)cc1 | – | inactive
CCCCCc1cc(O)cc(O)c1 | – | 24.5 µM (active)
CC(C)(c1cc(Cl)c(O)c(Cl)c1)c1cc(Cl)c(O)c(Cl)c1 | – | inactive
c1cc(OCC2CO2)ccc1Cc1ccc(OCC2CO2)cc1 (stereo not given) | – | inactive
C=CCN(CC=C)C(=O)C(Cl)Cl | – | inactive

Compound | activity change, negative = cytotoxic | Potency
Cc1ccccc1[N+](=O)[O-] | – | inactive
CCOP(=S)(OCC)O/N=C(\C#N)c1ccccc1 | – | inactive
CC(C)N(C(=O)SCC(Cl)=C(Cl)Cl)C(C)C | – | inactive
O=C(O)C(F)(F)C(F)(F)C(F)(F)C(F)(F)C(F)(F)C(F)(F)C(F)(F)F | – | inactive
CCOCN(C(=O)CCl)c1c(C)cccc1CC | -17.4% (inactive) | –
C=CCc1ccc(OC)cc1 | – | inactive
CCC(CC)Nc1c([N+](=O)[O-])cc(C)c(C)c1[N+](=O)[O-] | – | inactive
N#Cc1cc(Br)c(O)c(Br)c1 | – | inactive
CCOC(=O)C(C)OC(=O)c1cc(Oc2ccc(C(F)(F)F)cc2Cl)ccc1[N+](=O)[O-] (stereo not given) | – | 30.7 µM (active)
CCC(C)c1cc([N+](=O)[O-])cc([N+](=O)[O-])c1O (stereo not given) | 6.14% (inactive) | –
O=Cc1ccco1 | 0.512% (inactive) | –
Cc1ccc(OP(=O)(Oc2ccc(C)cc2)Oc2ccc(C)cc2)cc1 | -19.6% (inactive) | –
c1ccc(P(c2ccccc2)c2ccccc2)cc1 | -28.2% (inactive) | –
CC(C)(C)c1ccccc1O | – | inactive
CN(C)C(=O)Nc1ccc(Cl)cc1 | – | inactive
O=c1oc2ccccc2c(O)c1C(CC(O)c1ccc(-c2ccc(Br)cc2)cc1)c1ccccc1 (stereo not given) | – | inactive
CC(C)C(=O)OCC(C)(C)C(OC(=O)C(C)C)C(C)C (stereo not given) | – | inactive
Brc1ccc(Oc2cc(Br)c(Br)cc2Br)c(Br)c1 | – | 43.6 µM (active)
CCN(CC)N=O | – | inactive
CNC(=O)N(C)c1nnc(C(C)(C)C)s1 | – | inactive
